Laboratory results taken from article PMC4552634, “A New Set of Chemical Starting Points with Plasmodium falciparum Transmission-Blocking Potential for Antimalarial Drug Discovery” (PLoS ONE, 2015).
Among all 13,000 compounds or so, about 3,200 (25%) showed an effect of 50% or more. This is one part of the list.

Test system: P. falciparum stage V gametocytes
Parameters: BacTiter-Glo ATP luminescence viability of purified stage V gametocytes in 384-well plates, per cent inhibition versus DMSO
Details: 48 h, 5 µM; inhibitor

SMILES | % Inhibition [%]
N#Cc1c(N)n(CCc2ccc(F)cc2)c2nc3ccccc3nc12 [TCMDC-125779] | 44.22
NC[C@H](CC1CCCCC1)NC(=O)c1ccc(-c2ccnc3[nH]ccc23)s1 [TCMDC-134150] | 38.45
CCN1CCN(c2cc(C)c3cc(NC(=O)c4ccc([N+](=O)[O-])c(C)c4)ccc3n2)CC1 [TCMDC-125576] | 24.57
Oc1cccc(C2CCCN(Cc3cccc4cc[nH]c34)C2)c1 (stereo not shown) [TCMDC-134419] | -7.919
CC(O)CNc1nc2ccccc2n1CC(=O)Nc1cccc(C(=O)Nc2cccc(C(F)(F)F)c2)c1 (stereo not shown) [TCMDC-124335] | 86.13
CC1(C)N=C(N)N=C(N)N1OCCCOc1ccc(N)cc1 [TCMDC-131698] | -10.87
CNC(=O)Cc1ccc(C(=O)Nc2cccc(-c3ccc(-c4nc5cccc(C)c5[nH]4)s3)c2)cc1 [TCMDC-137076] | -37.06
C=CCc1cc(Cc2cnc(N)nc2N)c2ccc(C)nc2c1O [TCMDC-137628] | -3.473
Cc1ccc(-c2cccc3c(NC(=O)Nc4ccc5nccc(N6CCN(C)CC6)c5c4)cccc23)cn1 [TCMDC-139367] | -6.741
OC(CNc1ccnc(Nc2ccc(Cl)cc2)n1)c1cccc(C(F)(F)F)c1 (stereo not shown) [TCMDC-136587] | 30.58
CC[C@H]1CN2CC[C@@H]1C[C@H]2[C@H](O)c1cc(-c2ccc(F)cc2)nc2ccc(O)cc12 [TCMDC-141378] | 55.28
O=C(O)C[C@H](NC(=O)[C@@H]1CCCN1C(=O)c1cccc(-c2ccc(Cl)c(Cl)c2)c1)C(=O)O [TCMDC-140511] | 4.214
CC(C)CNC(=O)c1ccnc(-c2ccc(CNCCCc3ccccc3)cc2)c1 [TCMDC-134252] | -3.007
Cc1ccc(-c2nc3ccc(C(=O)NC4CCC(N5CCCc6ccc(C#N)cc6C5)CC4)cc3[nH]2)cc1 (stereo not shown) [TCMDC-133551] | -1.563
CS(=O)(=O)CCNCc1cccc(-c2ccc3c(Nc4ccc(Oc5ccccc5)cc4)ccnc3c2)c1 [TCMDC-138477] | 27.24
C=CCc1cccc(CN2CCC(c3cc(=O)[nH]c(-c4ccccn4)n3)CC2)c1O [TCMDC-124851] | 46.78
CC(C)(CNCc1ccc(F)c(F)c1)c1nc(-c2ccc(Cl)c(O)c2)c(-c2ccnc(N)n2)[nH]1 [TCMDC-141163] | -6.922

SMILES | % Inhibition [%]
CC(C)[C@H](NC(=O)c1c(CN2CCC(N3CCCCC3)CC2)c(-c2ccccc2)nc2cc(O)ccc12)c1ccccc1 [TCMDC-140676] | 20.63
CN1CCCN(Cc2ccc(-c3ccc(NC(=O)c4cccc(C#N)c4)cc3)cc2)CC1 [TCMDC-132594] | -1.455
CCC(C)CC(=O)Nc1ccc(OC)c(S(=O)(=O)N[C@@H]2CCN(C#N)C2)c1 (stereo partly shown) [TCMDC-134061] | 14.31
FC(F)(F)c1cccc(CCNc2nccc(NCc3ccc(Cl)cc3Cl)n2)c1 [TCMDC-135111] | 42.21
CC(=NN=C(N)N)c1ccc2c(ccc3ccccc32)c1 [TCMDC-137669] | 96.96
CCC(C)NS(=O)(=O)c1ccc2nc(Nc3cccc(SC)c3)n(C(C)C(C)C)c2c1 (stereo not drawn) [TCMDC-136237] | -59.9
CC(C)c1cc2c(cc1O)C(Cc1ccccc1Cl)N(C)CC2 (stereo not shown) [TCMDC-137322] | -86.96
CC(=O)Nc1ccc(C(=O)NC2CCN(c3ccnc4cc(Cl)ccc34)CC2)cc1 [TCMDC-133572] | 1.937
CC[C@H](C)CNC(=O)c1ccnc(-c2cccc(CN3CCC(N4CCCC4)CC3)c2)c1 [TCMDC-134244] | 20.81
O=C(N[C@@H](CC1CCCCC1)C(=O)NC1CCCc2ccccc21)c1ccc(O)c(-c2cccc(C(F)(F)F)c2)c1 (stereo partly drawn) [TCMDC-140821] | 14.55
C[C@H](Cc1ccc(OCCCCCCOc2ccc(C[C@@H](C)N[C@H](C)c3ccccc3)cc2)cc1)NC[C@H](O)c1cccc(Cl)c1 [TCMDC-131564] | 103.4
Cc1noc(C)c1-c1ccc2c(Nc3ccc([N+](=O)[O-])cc3)c(C(N)=O)cnc2c1.Cl [TCMDC-136009] | -6.074
Cn1c(=N)n(CC(=O)N2CCc3ccc(Cl)cc3C2Cc2ccc(Cl)c(Cl)c2)c2ccccc21 (stereo not shown) [TCMDC-138699] | 109.1
CCOC(=O)c1ccc(NC(=O)NC2CCN(CCCCCNC(=O)/C=C/c3ccc(Cl)c(Cl)c3)C2)cc1 (stereo not shown) [TCMDC-139526] | 12.95
Oc1ccc(CN2Cc3ccccc3OC3(CCN(Cc4c[nH]c5cnccc45)CC3)C2)cc1 [TCMDC-133377] | 0.4377
O=C(NCc1ccc(F)cc1)Nc1cccc(-c2ccc(-c3nc4ccccc4[nH]3)cc2)c1 [TCMDC-133300] | 7.874
COc1ccc(S(=O)(=O)N(CCCN2CCN(C)CC2)Cc2csc(-c3ccc(CNCc4ccccc4)cc3)n2)cc1 [TCMDC-141599] | 65.47
